Experimental findings from PubChem BioAssay are described below.

A number with no mark means an inactive call. For some assays here: Entries with a potency or affinity are not part of this list. Calls of active or inactive are those of the source. Unless noted, the rule behind the calls is not given here.

Assay [1] can be described thus: antimalarial activity against Dd2 strain (AID 2302;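 active = growth inhibition above 50% at the single 2 µM test dose, taken to imply half-maximal potency below 2 µM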;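 note: 0% = DMSO untreated growth and 100% = chloroquine plus artemisinin killed control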). To be noted: P. falciparum Dd2 in RBCs, LDH growth readout, 72 h; at 2 µM; hits give high values.
A short description of assay [2]: human hepatoma cell viability loss – ATP luminescence, cytotoxicity control for P. falciparum antimalarial project, primary screen (AID 2303;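 active = inhibition above 50%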;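 note: 0% = DMSO wells and 100% = digitonin-killed cells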). To be noted: HepG2 viability, 24-48 h, at 10 µM, hits give high values.
The target of assay [3] is L-lactate dehydrogenase (Plasmodium falciparum (isolate CDC / Honduras)) (UniProt Q27743). Description: PfLDH activity inhibition – cell lysate, 3D7 strain, counter-screen for P. falciparum growth inhibition project (AID 2304).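 Note: 0% = vehicle and 100% = reference inhibitor.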 To be noted: P. falciparum 3D7 crude extract, LDH APAD/NBT absorbance; at 2 µM; hits give high values. Background: Counterscreens check selectivity or assay interference.
L-lactate dehydrogenase (Plasmodium falciparum (isolate CDC / Honduras)), sequence (Q27743 whole entry, looked up): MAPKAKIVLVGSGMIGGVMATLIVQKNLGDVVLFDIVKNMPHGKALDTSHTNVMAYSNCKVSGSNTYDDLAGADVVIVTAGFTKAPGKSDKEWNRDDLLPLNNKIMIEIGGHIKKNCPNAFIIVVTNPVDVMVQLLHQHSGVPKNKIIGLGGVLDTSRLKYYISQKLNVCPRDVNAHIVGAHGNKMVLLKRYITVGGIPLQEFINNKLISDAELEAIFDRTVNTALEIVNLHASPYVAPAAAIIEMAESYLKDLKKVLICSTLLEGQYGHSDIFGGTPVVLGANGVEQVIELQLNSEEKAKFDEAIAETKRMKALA

Assay [4] in a line: inhibition of 3D7 malaria parasite growth – strain 3D7 (AID 2306).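 Note: 0% = DMSO wells and 100% = chloroquine plus artemisinin control wells.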 The settings on record: P. falciparum 3D7 erythrocytic growth, LDH absorbance, 72 h; at 2 µM; hits give high values.
The target in assay [5] is Calcium-dependent protein kinase 1 (Plasmodium falciparum (isolate 3D7)) (UniProt P62344). Kind of assay: PfCDPK1 kinase inhibitors, biochemical, TCAMS library (AID 1159585; cut-off not given, nearly all actives have IC50 up to about 0.98 µM;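 note: inhibitors leave more ATP so luminescence rises with inhibition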). To be noted: recombinant PfCDPK1, Kinase-Glo ATP depletion luminescence.
Calcium-dependent protein kinase 1 (Plasmodium falciparum (isolate 3D7)), sequence (P62344 whole entry, looked up): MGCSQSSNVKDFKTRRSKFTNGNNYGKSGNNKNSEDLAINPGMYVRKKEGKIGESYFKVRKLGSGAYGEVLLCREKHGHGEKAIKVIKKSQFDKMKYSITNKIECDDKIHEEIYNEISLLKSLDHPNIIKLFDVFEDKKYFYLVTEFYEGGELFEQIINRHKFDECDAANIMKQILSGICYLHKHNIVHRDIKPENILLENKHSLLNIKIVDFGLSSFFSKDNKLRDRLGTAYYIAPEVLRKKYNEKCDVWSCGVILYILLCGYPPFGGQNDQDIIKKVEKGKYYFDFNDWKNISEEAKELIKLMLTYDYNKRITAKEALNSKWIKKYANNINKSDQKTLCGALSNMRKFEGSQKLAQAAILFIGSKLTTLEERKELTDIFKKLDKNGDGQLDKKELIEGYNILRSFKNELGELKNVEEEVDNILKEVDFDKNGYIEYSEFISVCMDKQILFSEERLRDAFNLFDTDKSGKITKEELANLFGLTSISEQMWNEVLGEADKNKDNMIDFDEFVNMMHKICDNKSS
Assay [6] addresses Plasmodium falciparum protein kinase 6 (PK6, PF3D7_1337100) (UniProt Q8IDW1). Description: PfPK6 kinase inhibitors, biochemical, TCAMS library (AID 1159586). To be noted: recombinant PfPK6, Kinase-Glo ATP depletion luminescence. On the technique in general: Kinase-Glo reads ATP consumption through a luciferase reaction.
The target of assay [7] is Protein kinase 7 (PK7), Plasmodium falciparum 3D7 (PF3D7_0213400) (UniProt Q7YTF7). Description: inhibition of Plasmodium PK7 catalytic activity – biochemical, TCAMS antimalarial set, Kinase-Glo luminescence (AID 1159587). The settings on record: recombinant PfPK7, Kinase-Glo ATP depletion luminescence.
Protein kinase 7 (PK7), Plasmodium falciparum 3D7 (PF3D7_0213400), sequence (Q7YTF7 1-343): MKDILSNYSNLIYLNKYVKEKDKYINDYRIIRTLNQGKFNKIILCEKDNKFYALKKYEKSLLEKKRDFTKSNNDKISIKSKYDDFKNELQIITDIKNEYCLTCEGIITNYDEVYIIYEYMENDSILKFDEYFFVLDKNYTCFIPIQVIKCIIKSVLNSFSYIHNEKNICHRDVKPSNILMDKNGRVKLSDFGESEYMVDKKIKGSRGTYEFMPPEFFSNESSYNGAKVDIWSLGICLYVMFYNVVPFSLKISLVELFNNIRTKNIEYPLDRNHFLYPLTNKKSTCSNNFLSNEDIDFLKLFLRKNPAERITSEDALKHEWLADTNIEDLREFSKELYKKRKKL
Assay [8] has as its target Calcium-dependent protein kinase 4 (Plasmodium falciparum (isolate 3D7)) (UniProt Q8IBS5). Description: PfCDPK4 kinase inhibitors, biochemical, TCAMS library (AID 1159588; cut-off not given, nearly all actives have IC50 up to about 0.91 µM). The settings on record: recombinant PfCDPK4, Kinase-Glo ATP depletion luminescence.

For orientation: inhibition means the drop in the measured response relative to a control, in per cent.

Plasmodium falciparum protein kinase 6 (PK6, PF3D7_1337100), sequence (Q8IDW1 1-305): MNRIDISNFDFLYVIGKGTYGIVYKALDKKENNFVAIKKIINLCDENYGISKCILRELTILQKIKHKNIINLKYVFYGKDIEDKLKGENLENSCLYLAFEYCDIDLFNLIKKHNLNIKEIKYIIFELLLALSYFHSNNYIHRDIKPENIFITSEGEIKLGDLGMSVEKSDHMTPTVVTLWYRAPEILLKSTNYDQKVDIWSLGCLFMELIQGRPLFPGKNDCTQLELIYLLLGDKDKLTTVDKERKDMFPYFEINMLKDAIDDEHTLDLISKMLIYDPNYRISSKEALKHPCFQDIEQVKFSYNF
Calcium-dependent protein kinase 4 (Plasmodium falciparum (isolate 3D7)), sequence (Q8IBS5 whole entry, looked up): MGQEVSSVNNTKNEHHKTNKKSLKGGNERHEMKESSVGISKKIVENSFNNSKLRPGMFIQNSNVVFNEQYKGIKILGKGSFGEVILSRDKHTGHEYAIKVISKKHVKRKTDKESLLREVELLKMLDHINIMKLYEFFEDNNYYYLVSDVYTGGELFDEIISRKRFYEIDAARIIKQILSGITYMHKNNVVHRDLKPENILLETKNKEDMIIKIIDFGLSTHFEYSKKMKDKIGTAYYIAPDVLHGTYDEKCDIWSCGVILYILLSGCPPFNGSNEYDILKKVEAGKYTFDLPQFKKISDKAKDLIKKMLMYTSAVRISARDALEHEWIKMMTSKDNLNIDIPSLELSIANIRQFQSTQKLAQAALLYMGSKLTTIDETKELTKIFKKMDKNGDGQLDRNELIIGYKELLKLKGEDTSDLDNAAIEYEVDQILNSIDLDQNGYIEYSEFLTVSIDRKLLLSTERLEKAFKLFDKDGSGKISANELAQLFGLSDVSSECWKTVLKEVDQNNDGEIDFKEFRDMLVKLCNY

Take `CCCC/C=C(\Cl)c1ccc(O)c2c1C[C@H]1C[C@H]3[C@H](N(C)C)C(=O)C(C(N)=O)=C(O)[C@@]3(O)C(=O)C1=C2O`: the growth inhibition in assay [1] was 98% (active); in assay [4] it was 90% (active). Further, the inhibition in assay [2] is 16%; in assay [3], -4%. In addition, the outcome in assay [5], in assay [6], in assay [7] and in assay [8] was inactive.
As to `COc1ccc2nccc([C@@H](O)CN3CCC(NC(=O)c4ccc(-c5ccc(C#N)cc5)cc4)CC3)c2c1`, the growth inhibition in assay [1] is 91% (active); in assay [4], 101% (active). The inhibition in assay [2] is 42%; in assay [3], 4%. For the same molecule, the result in assay [5], in assay [6], in assay [7] and in assay [8] was inactive.
Consider `COc1ccc2c(NN=Cc3ccncc3)cc(C)nc2c1`, for which the growth inhibition is 95% (active) in assay [1] and 99% (active) in assay [4]. Also, the inhibition in assay [2] and in assay [3] was -4% in each case. For the same molecule, the result in assay [5], in assay [6], in assay [7] and in assay [8] was inactive.
In the case of `CS(=O)(=O)c1ccc(CNCc2cccc(-c3cccc(-c4nc5ccc(C(F)(F)F)cc5[nH]4)c3)c2)cc1`, the results for the growth inhibition in assay [1] and in assay [4] were 96% (active) and 103% (active), respectively. The results for the inhibition in assay [2] and in assay [3] were 5% and 2%, respectively. The outcome in assay [5], in assay [6], in assay [7] and in assay [8] was inactive.
In the case of `CC1CCN(c2nc(C(=O)NCCc3ccc(Cl)c(Cl)c3)c(C(C)C)s2)CC1`, the figures for the growth inhibition in assay [1] and in assay [4] were 38% and 88% (active), respectively. Besides, the figures for the inhibition in assay [2] and in assay [3] were -3% and 3%, respectively. In addition, the result in assay [5], in assay [6], in assay [7] and in assay [8] was inactive.
`COCCN1CCN(Cc2ccc(-c3ccc(-c4nc5c(C)cccc5[nH]4)s3)cc2)CC1`: the figures for the growth inhibition in assay [1] and in assay [4] were 52% (active) and 95% (active), respectively. In addition, the inhibition in assay [2] was 32%; in assay [3] it was -2%. In addition, the outcome in assay [5], in assay [6], in assay [7] and in assay [8] was inactive.
As to `O=C(Cc1cccnc1)N(Cc1ccc(-c2ccc(CNCc3cccnc3)cn2)cc1)C1CCN(Cc2ccccc2)CC1`, the growth inhibition in assay [1] is 6%; in assay [4], 93% (active). For the same molecule, the inhibition in assay [2] is 8%; in assay [3], -3%. Also, the result in assay [5], in assay [6], in assay [7] and in assay [8] was inactive.
For `COc1ccc2nccc([C@@H](O)CN3CCC(NCc4cc5ccccc5nn4)CC3)c2c1`, the growth inhibition in assay [1] was 16%; in assay [4] it was 94% (active). The inhibition in assay [2] was 5%; in assay [3], -1%. Also, the result in assay [5], in assay [6], in assay [7] and in assay [8] was inactive.
Regarding `CC(C)(C)OC(=O)c1c(NC(=O)/C=C/c2ccc(O)c(O)c2)sc2c1CCCC2`, the growth inhibition in assay [1] was 77% (active); in assay [4], 97% (active). Also, the inhibition was 4% in assay [2] and 2% in assay [3]. Further, the outcome in assay [5], in assay [6], in assay [7] and in assay [8] was inactive.
In the case of `O=C(NCC1CCCCC1)c1cc(=O)c2ccccc2o1`, the growth inhibition is 77% (active) in assay [1] and 98% (active) in assay [4]. Further, the inhibition was -1% in assay [2] and -2% in assay [3]. In addition, the result in assay [5], in assay [6], in assay [7] and in assay [8] was inactive.
Consider `O=C(Nc1cccc(-c2ccc(CN3CCCC3)cc2)c1)c1cccc(F)c1`, for which the growth inhibition was 17% in assay [1] and 99% (active) in assay [4]. The inhibition in assay [2] was 20%; in assay [3] it was -6%. For the same molecule, the outcome in assay [5], in assay [6], in assay [7] and in assay [8] was inactive.
For the molecule `O=C(O)c1ccc(-c2c[nH]c3ncc(-c4ccc(Cl)cc4)cc23)cc1`, the figures for the growth inhibition in assay [1] and in assay [4] were 99% (active) and 97% (active), respectively. The inhibition in assay [2] is 39%; in assay [3], 7%. Besides, the outcome in assay [5], in assay [6], in assay [7] and in assay [8] was inactive.
On to `O=C(NC1CCC(CCN2CCc3ccc(-c4cnccn4)cc3CC2)CC1)c1cccc(-n2cccn2)c1` (configuration not stated), for which the growth inhibition in assay [1] was 1%; in assay [4], 93% (active). Moreover, the inhibition in assay [2] is 23%; in assay [3], -3%. The result in assay [5], in assay [6], in assay [7] and in assay [8] was inactive.
`CCCCCCN1CCCN(Cc2ccc(C(=O)Nc3ccc(C)c(F)c3)cc2)CC1`: the growth inhibition in assay [1] was 58% (active); in assay [4], 92% (active). Besides, the inhibition in assay [2] is 47%; in assay [3], 0%. Also, the result in assay [5], in assay [6], in assay [7] and in assay [8] was inactive.
As to `COc1cc2c(cc1COc1ccccc1)CCN1Cc3cc(OC)c(OC)cc3CC21` (configuration not stated), the growth inhibition in assay [1] was 84% (active); in assay [4], 99% (active). For the same molecule, the values for the inhibition in assay [2] and in assay [3] were -1% and 2%, respectively. Also, the outcome in assay [5], in assay [6], in assay [7] and in assay [8] was inactive.
`CC1(C)N=C(N)N=C(N)N1OCc1cc(Cl)cc2c1OCOC2`: the growth inhibition was 64% (active) in assay [1] and 95% (active) in assay [4]. The inhibition in assay [2] was 65% (active); in assay [3], -1%. The outcome in assay [5], in assay [6], in assay [7] and in assay [8] was inactive.
For `O=c1n(CC2CCCCC2)c2cc(Cl)cc(OCCNc3ccncc3)c2n1CC1CCCCC1`, the growth inhibition is 64% (active) in assay [1] and 100% (active) in assay [4]. For the same molecule, the inhibition in assay [2] is 2%; in assay [3], -3%. Besides, the result in assay [5], in assay [6], in assay [7] and in assay [8] was inactive.
Consider `O=C(c1c(-c2[nH]c3ccccc3c2C(=O)C(F)(F)F)[nH]c2ccccc12)C(F)(F)F`, for which the figures for the growth inhibition in assay [1] and in assay [4] were 99% (active) and 97% (active), respectively. In addition, the inhibition in assay [2] is 18%; in assay [3], 3%. Further, the result in assay [5], in assay [6], in assay [7] and in assay [8] was inactive.
As for `CNC(=O)c1ccccc1Nc1cc(Nc2cc(OC)ccn2)ncc1Cl`, the growth inhibition in assay [1] and in assay [4] was 100% (active) each time. In addition, the inhibition is 69% (active) in assay [2] and 5% in assay [3]. Further, the outcome in assay [5], in assay [6], in assay [7] and in assay [8] was inactive.
